Data taken from paper PMC10726135, “HNF4α isoforms regulate the circadian balance between carbohydrate and lipid metabolism in the liver”.
Whole data set: some 18,000 sequences, median “log2 normalized intensity” near 0.36, cut for the highest 2% near 7.3. What follows is part of a selection rich in the highest values, with near analogues and random picks from the rest.

The sequences below were run against T1, HNF4alpha8 (COS-7 nuclear extract) (Homo sapiens, UniProt P41235-5 1-452) (assay: protein-binding microarray; COS-7 nuclear extract on double-stranded Agilent 4x180k PBM; binding buffer, salt, pH and temperature not given in the material; high values mean tight binding). Details: chain copies: 2; label: 3' end of strand 1 on the slide; dsDNA, one strand shown.
T1 sequence: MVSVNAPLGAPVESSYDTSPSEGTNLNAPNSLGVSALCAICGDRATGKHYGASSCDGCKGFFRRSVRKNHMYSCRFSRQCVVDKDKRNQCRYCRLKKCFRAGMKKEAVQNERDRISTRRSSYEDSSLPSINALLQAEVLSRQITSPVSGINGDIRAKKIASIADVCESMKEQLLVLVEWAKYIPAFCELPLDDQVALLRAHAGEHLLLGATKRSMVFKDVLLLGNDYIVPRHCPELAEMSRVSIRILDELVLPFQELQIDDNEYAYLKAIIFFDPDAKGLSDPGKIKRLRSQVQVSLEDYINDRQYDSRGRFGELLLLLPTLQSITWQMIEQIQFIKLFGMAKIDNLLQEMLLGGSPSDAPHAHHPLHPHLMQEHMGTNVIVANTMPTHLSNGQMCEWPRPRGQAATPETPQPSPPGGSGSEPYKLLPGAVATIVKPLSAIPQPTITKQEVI
In short: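 Double-stranded oligonucleotides of ~60 nt, representing ~44,000 test sequences in quadruplicate, made up a custom Agilent SurePrint G3 4x180k array. Nuclear extracts from COS-7 cells transiently transfected by CaPO4 with a human HNF4α isoform expression vector were applied, and bound HNF4α was imaged at 2-µm resolution on an Agilent G2565CA scanner. Binding signal refers to the background-corrected, normalized gProcessedSignal output of Agilent software.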

Q: “CTGGGCCCTGCCTGACCTGCCCTTTGTCCCGCCTAGGGAGATTAGAGTATCGGTCGA” was tested. Which binding signal did it give?
A: The binding signal was 6.91 log2 normalized intensity.

Q: With “TCTCGGTCAAACCTTTGACCCTTTATAATCGCCTAGGGAGATTAGAGTATCGGTCGA” as the sequence, how does the binding signal read?
A: Its binding signal is 6.91 log2 normalized intensity.

Q: For “CTTGGCTGTGTCCCTTGACCAAAGGTCACTGCCTAGGGAGATTAGAGTATCGGTCGA”, which binding signal is on record?
A: The binding signal was 7.67 log2 normalized intensity.

Q: With “CCCCCCAAGTTGAAGCCATCCTCCCACCTCGCCTAGGGAGATTAGAGTATCGGTCGA” as the sequence, how does the binding signal read?
A: The binding signal was 5.73 log2 normalized intensity.

Q: “AGACTTTTTTTTTCTTAATTGCCCTTTGCCGCCTAGGGAGATTAGAGTATCGGTCGA” was tested. Which binding signal did it give?
A: The binding signal was 5.04 log2 normalized intensity.

Q: For “CCACTAGAGAGACCGTCCCTGGGTACAACTGCCTAGGGAGATTAGAGTATCGGTCGA”, which binding signal is on record?
A: Its binding signal is 1.33 log2 normalized intensity.

Q: For “TTCCGCGGACGTGTTCCCACAGTGCCCTCTGCCTAGGGAGATTAGAGTATCGGTCGA”, which binding signal is on record?
A: Its binding signal is 3.77 log2 normalized intensity.

Q: With “GCCTCCATTAATTAACCTTTGAGCTGGGTGGCCTAGGGAGATTAGAGTATCGGTCGA” as the sequence, how does the binding signal read?
A: The binding signal was 5.22 log2 normalized intensity.

Q: How did the binding signal turn out when “AGCCGTCTGGTAAATTTCTAACACTCCCCAGCCTAGGGAGATTAGAGTATCGGTCGA” was run?
A: The binding signal was 2.15 log2 normalized intensity.

Q: How did the binding signal turn out when “ACACCAGGCCCTCGGCATCATGCCCTTTGGGCCTAGGGAGATTAGAGTATCGGTCGA” was run?
A: Its binding signal is 4.63 log2 normalized intensity.

Q: How did the binding signal turn out when “AAAAACACCTGGTTCCTTGCAAGATAAGGGGCCTAGGGAGATTAGAGTATCGGTCGA” was run?
A: The binding signal was -0.239 log2 normalized intensity.

Q: With “GAACTGAAAGAGACCTTTGACATCACCTAAGCCTAGGGAGATTAGAGTATCGGTCGA” as the sequence, how does the binding signal read?
A: The binding signal was 2.77 log2 normalized intensity.

Q: Which binding signal does the source give for “ATAAATAAAGCCCTGGGGTAATAAAAGTGTGCCTAGGGAGATTAGAGTATCGGTCGA” here?
A: Its binding signal is -0.134 log2 normalized intensity.

Q: Which binding signal does the source give for “AGTCTGGAGGGGTGCGAAGGTCGAGGCCAGGCCTAGGGAGATTAGAGTATCGGTCGA” here?
A: The binding signal was 3.39 log2 normalized intensity.

Q: For “ACTACCTCTTTAGGCTGGACTCTGACCCATGCCTAGGGAGATTAGAGTATCGGTCGA”, which binding signal is on record?
A: Its binding signal is 7.54 log2 normalized intensity.

Q: “ATTTTTCCCTTTGATATTTATCAAGATGAAGCCTAGGGAGATTAGAGTATCGGTCGA” was tested. Which binding signal did it give?
A: The binding signal was 0.842 log2 normalized intensity.

Q: With “CCCTTTGACCTCTGCTTCCTGCTACAGAGCGCCTAGGGAGATTAGAGTATCGGTCGA” as the sequence, how does the binding signal read?
A: Its binding signal is 2.76 log2 normalized intensity.

Q: Which binding signal does the source give for “CAGTGGGAGACAGGCATTAACCCTTTAGTGGCCTAGGGAGATTAGAGTATCGGTCGA” here?
A: The binding signal was 0.965 log2 normalized intensity.

Q: With “TTTCTCTTTTGACCTTTGGACTTTCACATTGCCTAGGGAGATTAGAGTATCGGTCGA” as the sequence, how does the binding signal read?
A: Its binding signal is 11 log2 normalized intensity.

Q: For “AACTACAGTTGACCTTTGAACACCACAAGTGCCTAGGGAGATTAGAGTATCGGTCGA”, which binding signal is on record?
A: The binding signal was 8.13 log2 normalized intensity.

Q: “TTGCACTGTGCTTTGTTTACTTAACCTTTGGCCTAGGGAGATTAGAGTATCGGTCGA” was tested. Which binding signal did it give?
A: The binding signal was 4.5 log2 normalized intensity.

Q: For “TTTGGCCCCCAGAGCCCCGTGTCTCCCTACGCCTAGGGAGATTAGAGTATCGGTCGA”, which binding signal is on record?
A: The binding signal was 4.89 log2 normalized intensity.

Q: For “AGAGGACAGAAGAAGGAAAAGGCCTGACCTGCCTAGGGAGATTAGAGTATCGGTCGA”, which binding signal is on record?
A: The binding signal was 1.07 log2 normalized intensity.

Q: How did the binding signal turn out when “TGGAGCATGACCCTTTGCAGGTGGGAGAGGGCCTAGGGAGATTAGAGTATCGGTCGA” was run?
A: Its binding signal is 0.928 log2 normalized intensity.

Q: Which binding signal does the source give for “TTGTGGCAGTGAGAACAGGTTCATTCTTTAGCCTAGGGAGATTAGAGTATCGGTCGA” here?
A: The binding signal was 0.687 log2 normalized intensity.

Q: For “TGTGGGTAATTAATCTGATCGCCCTCCCCCGCCTAGGGAGATTAGAGTATCGGTCGA”, which binding signal is on record?
A: The binding signal was 5.29 log2 normalized intensity.

Q: “ATGTGCCCTTTGTACCTGGGGCAAACATCAGCCTAGGGAGATTAGAGTATCGGTCGA” was tested. Which binding signal did it give?
A: Its binding signal is 5.3 log2 normalized intensity.

Q: Which binding signal does the source give for “ATCCTTCTTGACCAGGCAAGCTTGACCTTTGCCTAGGGAGATTAGAGTATCGGTCGA” here?
A: Its binding signal is 7.77 log2 normalized intensity.

Q: How did the binding signal turn out when “TAACTTACAGTGCACTTTGACCGCTCATTTGCCTAGGGAGATTAGAGTATCGGTCGA” was run?
A: Its binding signal is 6.77 log2 normalized intensity.

Q: Which binding signal does the source give for “TTCAAATTCTTTGCCATGACCTTTGAAGCCGCCTAGGGAGATTAGAGTATCGGTCGA” here?
A: Its binding signal is 7.52 log2 normalized intensity.

Q: For “CCTGCAAGGACAAAGGTCATGTTTTCAAACGCCTAGGGAGATTAGAGTATCGGTCGA”, which binding signal is on record?
A: Its binding signal is 6.34 log2 normalized intensity.

Q: For “TGGTGCCCTCTGAGTGTTTGACCTTTCACCGCCTAGGGAGATTAGAGTATCGGTCGA”, which binding signal is on record?
A: Its binding signal is 8.17 log2 normalized intensity.

Q: “TTCCTCCCTTGGAATGTGACCTTAGACCCCGCCTAGGGAGATTAGAGTATCGGTCGA” was tested. Which binding signal did it give?
A: Its binding signal is 8.83 log2 normalized intensity.

Q: Which binding signal does the source give for “TTTGGACCTGGCCTGCGGGGTCAGGCCGTGGCCTAGGGAGATTAGAGTATCGGTCGA” here?
A: The binding signal was 2.71 log2 normalized intensity.

Q: With “TTTTAATTAGAACTGTAATTGAGTAACCAGGCCTAGGGAGATTAGAGTATCGGTCGA” as the sequence, how does the binding signal read?
A: The binding signal was 0.406 log2 normalized intensity.

Q: “GCATGGCTCAGTCCAAGTCCAAAGGTCTGAGCCTAGGGAGATTAGAGTATCGGTCGA” was tested. Which binding signal did it give?
A: The binding signal was 6.28 log2 normalized intensity.

Q: “TCCTTTTGACCACAGTTATCTCCCCAGCTTGCCTAGGGAGATTAGAGTATCGGTCGA” was tested. Which binding signal did it give?
A: Its binding signal is 2.38 log2 normalized intensity.

Q: For “TGTTAGCAGAAACCATCTGGCTTGGCCCCCGCCTAGGGAGATTAGAGTATCGGTCGA”, which binding signal is on record?
A: The binding signal was 4.14 log2 normalized intensity.

Q: Which binding signal does the source give for “TTTGCCAAAGCATAGCAAGAGTGACCTTTGGCCTAGGGAGATTAGAGTATCGGTCGA” here?
A: Its binding signal is 7.18 log2 normalized intensity.

Q: For “AGGTGACCTTTGCTCCGGTTCCCAATAAGTGCCTAGGGAGATTAGAGTATCGGTCGA”, which binding signal is on record?
A: The binding signal was 5.71 log2 normalized intensity.

Q: “TACTCATGTGGTCCTAAGACTAACCTTTGAGCCTAGGGAGATTAGAGTATCGGTCGA” was tested. Which binding signal did it give?
A: The binding signal was 7.11 log2 normalized intensity.

Q: How did the binding signal turn out when “AGATAGCATTCCAAGAGAGCAAAGTGCTTTGCCTAGGGAGATTAGAGTATCGGTCGA” was run?
A: Its binding signal is 1.21 log2 normalized intensity.

Q: How did the binding signal turn out when “AGCTGACCCCAAAACCCCCAAAGGTGAGTAGCCTAGGGAGATTAGAGTATCGGTCGA” was run?
A: The binding signal was 4.29 log2 normalized intensity.
